The panel holds about 83,000 compounds, 20% with a hit somewhere; the sample as a whole holds those more often.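 Cells were grown in 96-well plates and exposed to the test compound at a single concentration for 48 hours; results are reported as percent growth, with values below 10 considered active.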 Unmarked numbers belong to inactive results. The source made the active and inactive calls.

One experiment concerns RPMI-8226 leukemia. In words: NCI-60 one-dose screen, 48 h (100 = growth as untreated, 0 = no growth, -100 = all killed). The conditions noted are these: 10 µM unless noted.
Regarding `CC(C)OC(=O)c1ccc([N+](=O)[O-])cc1`, the growth is 98.5%. Take `COc1cc(CN2CCO[C@H](COc3cccc(F)c3)C2)ccc1Cl`: the growth is 30.4%.

Take `COc1cc(NC(C)CCCN)c2ncccc2c1Oc1ccc(Cl)cc1` (stereo not given): the growth was 63%.

Regarding `OC(c1cc(-c2ccc(C(F)(F)F)cc2)nc(-c2ccc(C(F)(F)F)cc2)c1)C1CCCCN1` (stereo not given), the growth was -48.4% (active). `C=CCn1c(C)nc2cc(Nc3nc(Nc4ccc5nc(C)n(CC=C)c5c4)nc4ccccc34)ccc21`: the growth is 98.8%. Take `Fc1ccc2c(CN3CCO[C@H](COc4cccc(Cl)c4)C3)c[nH]c2c1`: the growth is 12.5%.

The next experiment concerns OVCAR-8 ovarian. The description is as above. The conditions noted are these: 10 µM unless noted.
`Cn1nc(C(F)(F)F)cc1-c1cc(Cl)c(OCc2ccc(Cl)cc2)c(-c2ccc(Cl)c(C(F)(F)F)c2)c1O`: the growth is 14.5%.

As for `CC(=O)O[C@H]1[C@H](CC#CC#CC[C@@H]2C[C@]3(C)[C@H]4CC=C5[C@H]6[C@@H](C)[C@H](C)CC[C@]6(C(=O)NCCN(CCN)CCN)CC[C@@]5(C)[C@]4(C)CC[C@H]3C(C)(C)[C@H]2OC(C)=O)C[C@]2(C)[C@H]3CC=C4[C@H]5[C@@H](C)[C@H](C)CC[C@]5(C(=O)NCCN(CCN)CCN)CC[C@@]4(C)[C@]3(C)CC[C@H]2C1(C)C`, the growth is 3.13% (active). Still for that read-out and setting: the same measure for `CC(=O)c1ccc(Nc2nc(Cl)nc(Oc3c(Cl)cccc3Cl)n2)cc1`: 92.5%; for `Oc1[nH]c2ccccc2c1/C=c1/ccc2c(c1)N=C(c1ccc(C(F)(F)F)cc1)N=2`: 70.5%.

In the case of `Brc1cccc(-n2ncc3c(Nc4ccc(-c5nnc(-c6ccccc6)o5)cc4)ncnc32)c1`, the growth is 97.8%. The same measure, in the same setting: in the case of `CCNC(=S)N(Cc1ccccc1)Cc1ccccc1` it was 103%.

With `COc1cccc(CC(C)=C(c2ccc(OCCCN(C)C)cc2)c2ccc(OCCCN(C)C)cc2)c1`, the growth was -78.7% (active). In the case of `N[C@@H](CO)C(=O)O`, the growth was 99.8%. `O=C(c1ccc(C(F)(F)F)c(Cl)c1)N(Cc1ccc(Cl)cc1)c1ccc(-c2cc(C(F)(F)F)[nH]n2)c(O)c1`: the growth was 11%.

Consider `c1ccc(C(Nc2ccccn2)(c2ccccc2)c2ccccc2)cc1`, for which the growth was 70.4%. Same read-out and setting: in the case of `CC[C@H](Nc1nc(N)nc(N)c1Cl)c1nc2cccc(NCc3ccc(C(=O)NO)cc3)c2c(=O)n1-c1ccccc1` it was -29.1% (active); in that of `N#Cc1nc(-c2ccc(Cl)cc2)cc(-c2ccc(Nc3nc(N4CCCCC4)nc(N4CCCCC4)n3)cc2)c1N`, 96.5%.

Consider `C#CC[C@@H]1C[C@]2(C)[C@H]3CC=C4[C@H]5[C@@H](C)[C@H](C)CC[C@]5(C(=O)NCCCCN)CC[C@@]4(C)[C@]3(C)CC[C@H]2C(C)(C)[C@H]1OC(C)=O`, for which the growth is 63.7%. On the same count and under the same terms, the same measure for `Cn1nc(C(F)(F)F)cc1-c1c[nH]c(OCc2ccc(Cl)cc2)c(-c2ccc(Cl)c(C(F)(F)F)c2)c1=O`: 12.5%. Same read-out and setting: in the case of `COc1ccc(NC(=O)c2ccc(C(F)(F)F)nc2Nc2ccc(Cl)cc2C)cc1Cl` it was 15.6%; in that of `O=C(Cn1nncc1CN1C(=O)CSC1=O)Nc1ccc(F)cc1`, 108%. Still for that read-out and setting: in the case of `COc1ccc(NC(=O)/C=C/c2ccc(Cl)c(Cl)c2)cn1` it was 61.1%.

Take `CCCCNCC(O)c1cc(-c2ccc(C(F)(F)F)cc2)nc(-c2ccc(C(F)(F)F)cc2)c1` (stereo not given): the growth was -71.1% (active). Still for that read-out and setting: the same measure for `CCCc1cc2c(cc1CN(Cc1cc3c(cc1CCC)OCO3)C(=N)OCC)OCO2`: 82.4%; for `CCCNC(=S)N/N=C(\C)c1ccccn1`: 25.2%. Still for that read-out and setting: the same measure for `C#CC[C@@H]1C[C@]2(C)[C@H]3CC[C@@H]4[C@H]5C(C(=C)C)CC[C@]5(C(=O)NCCCN5CCN(CCCN)CC5)CC[C@@]4(C)[C@]3(C)CC[C@H]2C(C)(C)[C@H]1OC(C)=O` (stereo not given in full): -6.54% (active).

With `COc1cc2nccc(Oc3ccc(NC(=O)C4(C(=O)Nc5c(F)cc(F)cc5F)CC4)cc3)c2cc1Oc1ccc(N)cn1`, the growth is 69.7%. The same measure, in the same setting: in the case of `COc1ccc2[nH]c(C(=O)OCc3ccc4cccc(O)c4n3)cc2c1` it was 0.942% (active). Regarding `CCOCC(O)(c1ccc(Cl)cc1)c1ccc(Cl)cc1`, the growth is 103%.

As to `Cc1cc(C)cc(NC(=O)Cn2nncc2CN2C(=O)CSC2=O)c1`, the growth is 101%. Still for that read-out and setting: the same measure for `Cc1ccc(NC(=O)Cn2nncc2CN2C(=O)CSC2=O)cc1C`: 102%; for `COC(=O)/C=C/c1cc(OC(C)=O)c2c(c1)[C@@H](C(=O)OC)[C@H](c1ccc(OC(C)=O)c(OC(C)=O)c1)O2`: 11%; for `N=c1n(Cc2ccccc2)c(N)cc(=O)n1Cc1ccccc1`: 20%. On the same count and under the same terms, the same measure for `CC(C)[C@H](CN)NC[C@H](C)NS(=O)(=O)c1ccc(C(C)(C)C)cc1`: 97.5%; for `COc1ccc(/C(=C\c2ccc3c(c2)OCO3)C(=O)Nc2nc3ccccc3s2)cc1`: 102%; for `Cc1ccc(-c2cnc3sc4ccc(Cl)cc4n23)cc1`: 103%. Still for that read-out and setting: in the case of `COc1cc(C2Nc3ccccc3S2)cc(CN2CCOCC2)c1O` (stereo not given) it was 88.9%; in that of `CC1=C(O)C(=O)C(c2c(C)cc(C)c(Br)c2C)=C(O)C1=O`, 68.4%; in that of `CC(C)OC(=O)c1ccc([N+](=O)[O-])cc1`, 108%. Take `COc1cc(CN2CCO[C@H](COc3cccc(F)c3)C2)ccc1Cl`: the growth was 22.2%.

For the compound `COc1cc(NC(C)CCCN)c2ncccc2c1Oc1ccc(Cl)cc1` (stereo not given), the growth was 84.8%. As to `OC(c1cc(-c2ccc(C(F)(F)F)cc2)nc(-c2ccc(C(F)(F)F)cc2)c1)C1CCCCN1` (stereo not given), the growth was -64.5% (active). Take `C=CCn1c(C)nc2cc(Nc3nc(Nc4ccc5nc(C)n(CC=C)c5c4)nc4ccccc34)ccc21`: the growth was 98.9%. Still for that read-out and setting: in the case of `Fc1ccc2c(CN3CCO[C@H](COc4cccc(Cl)c4)C3)c[nH]c2c1` it was 33.3%.

The values above are taken from PubChem BioAssay (NCI).
